Source: PubChem BioAssay AID1224855 (National Center for Advancing Translational Sciences (NCATS), 2016)
Records with an inconclusive call do not appear. The source made the active and inactive calls. Calls come from the whole dose curve; as a rule, active = well fitted inhibition curve with a large enough effect; inconclusive = small, poorly fitted or top-dose-only effect; inactive = no such curve, though single readings can be large or run the other way.

experiment: Confirmation assay for measurement of the activity of small molecule inhibitors on Zika virus induced Caspase-3 activity in human iPSC derived neural progenitor cells (hNPCs); conditions: hNPC ZIKV-induced caspase-3/7, Caspase-Glo luminescence, 6 h; series mostly up to 46.1 µM; activity, negative = inhibition: at the top concentration
Excerpt: National Center for Advancing Translational Sciences [NCATS] Johns Hopkins University School of Medicine Florida State University Assay Overview: Increase in the Caspase-3 activity indicates an activation of apoptosis cell death pathway caused by Zika virus infection in certain types of neuronal cells including human neural progenitor cells (hNPCs), astrocytes, and astrocytoma cell line (SNB-19). This cell-based caspase-3 activity assay measures the increased caspase-3 activity in the human iPSC derived neural progenitor cells (hNPCs) after a 6-hour Zika virus infection with a luminescence readout. A decrease in the luminescence signal in this assay by small molecule treatment indicates an inhibitory effect of that small molecule on the Zika virus induced caspase-3 activity that may correlate with its effect on reduction of Zika virus caused cell death.
Assay Protocol Summary: The medium for hNPCs consists of DMEM/F12, N2 supplement (ThermoFisher, Cat.# 17502048), NEAA (ThermoFisher, Cat. # 11140050), 2 ug/ml heparin, 2 uM cyclopamine, and B27 (ThermoFisher, Cat. # 17504044). A Caspase-Glo 3/7 assay kit (catalog number G8092; Promega, Madison, WI) was used to detect caspase-3 activity induced by Zika virus infection in human cells. The reagent mixture was reconstituted as described in the protocol from the manufacturer. Polystyrene tissue culture treated and PDL coated white plates were obtained from Greiner Bio-One (Monroe, NC). Cells were seeded in 384- or 1536-well assay plates and cultured at 37 C with 5% CO2 for 16 to 20 hours. The typical cell seeding density in the 1536-well plate assay is 350 cells/well in 3 ul medium for hNPCs in tissue culture treated plates. Compounds were added to cells and incubated for one hour before addition of ZIKV solution to cells (2 FFU/cell). After incubation at 37 C with 5% CO2 for 6 hours, the reagent mixture of Caspase-Glo 3/7 assay kit was added to each well, followed by incubation at room temperature for 30 minutes. The luminescence intensity of the assay plates was measured using a ViewLux plate reader (PerkinElmer). Data were normalized by using the cell-containing wells without ZIKV as a negative control (0% induction of caspase 3/7 activity) and wells containing ZIKV infected cells (Caspase-3 activity induced) as a positive control (100% induction of caspase 3 activity). The percentage inhibitions of the increased Caspase-3 activity by small molecule inhibitors were then calculated.

Compound	activity, negative = inhibition	Potency
O=C1C=CC[C@@H]2[C@H]3CCCN4CCC[C@@H](CN12)[C@@H]34	25.5% (inactive)	–
O=S(=O)(CC1CS1)c1ccc(Oc2ccccc2)cc1 (centres undefined)	38.7% (inactive)	–
O=C1CCC[C@@H]2[C@H]3CCCN4CCC[C@@H](CN12)[C@@H]34	34.5% (inactive)	–
O=c1c2ccccc2[se]n1-c1ccccc1	–	7.74 µM (active)
CC(C)[C@H]1C(=O)N[C@H](CO)Cc2c[nH]c3cccc(c23)N1C	-5.61% (inactive)	–
CC(C)[N+](C)(CCC(C(N)=O)(c1ccccc1)c1ccccc1)C(C)C	5.49% (inactive)	–
O=C(Nc1ccc(Br)cc1)c1cc(Br)cc(Br)c1O	–	13.8 µM (active)
CC(C)N[C@@H]1CCn2c(=O)[nH]c3cccc(c32)[C@@H]1O	-9.33% (inactive)	–
Oc1ccc([C@H]2CNCc3c2ccc(O)c3O)cc1O	-7.08% (inactive)	–
COP(=S)(OC)SCN1C(=O)c2ccccc2C1=O	-12.9% (inactive)	–
COc1cccc2c1C(=O)c1c(O)c3c(c(O)c1C2=O)C[C@@](O)(C(=O)CO)CC3OC1CC(N2CCOC(OC)C2)C(O)C(C)O1 (some centres undefined)	37.9% (inactive)	–
CC[n+]1c(-c2ccccc2)c2cc(N)ccc2c2ccc(N)cc21	3.42% (inactive)	–
CC(O)CN1CCN(CC(=O)[O-])CCN(CC(=O)[O-])CCN(CC(=O)[O-])CC1.[Gd+3] (centres undefined)	6.07% (inactive)	–
COC1(CS(=O)c2ccccc2)CCN(CCc2c[nH]c3ccc(F)cc23)CC1 (centres undefined)	6.59% (inactive)	–
